Assay results published in PubChem BioAssay AID1159580 (chemical genetic matrix, 2015).
Where “and” joins values, the source holds several entries; their conditions need not be identical. Equal entries are not always repeated. Hit rate of the full screen: of about 5,500 compounds, about 2,000 (36%) were called active. Inconclusive results (about 18%) are left out. Rule as the data show it: active = normalized growth mostly below about 0.91 (no sharp cut-off); inconclusive = no clear call, values can overlap the other calls; inactive = mostly above about 0.92. The list shows a part of the results.

Test: chemical genetic growth profiling, strain panel (AID 1159580);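 also: tested at 20 µM; growth read once vehicle control cultures reached saturation at 30 °C; 1 = growth at the plate median or of vehicle wells; lower values mean less growth of the strain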
Details: S. cerevisiae deletion strains, growth OD

Measured: normalized growth

CC(=O)O[C@H]1C[C@@H](OC(C)=O)C(C)(C)C2CC(=O)[C@]3(C)C(CC[C@@]4(C)[C@H](c5ccoc5)OC(=O)[C@H]5O[C@]543)[C@]21C (some centres not stated)
inactive: locus YAL021C, strain ccr4, hits give low values 0.973 | locus YAL026C, strain drs2, hits give low values 0.982 | locus YAL030W, strain snc1, hits give low values 0.989 | locus YBL061C, strain skt5, hits give low values 0.993 | locus YBR009C, strain hhf1, hits give low values 0.99 | locus YBR021W, strain FUR4, hits give low values 0.984 | locus YBR023C, strain chs3, hits give low values 1.01 | locus YBR171W, strain sec66, hits give low values 0.999 | locus YBR229C, strain ROT2, hits give low values 0.999 | locus YBR231C, strain swc5, hits give low values 1.01 | locus YBR279W, strain paf1, hits give low values 0.969 | locus YCL011C, strain gbp2, hits give low values 0.998 | locus YCL016C, strain dcc1, hits give low values 0.997 | locus YCL029C, strain bik1, hits give low values 1.01 | locus YCL061C, strain MRC1, hits give low values 0.99 | locus YCL069W, strain vba3, hits give low values 0.99 | locus YCR088W, strain abp1, hits give low values 0.988 | locus YDL005C, strain med2, hits give low values 0.985 | locus YDL035C, strain GPR1, hits give low values 0.982 | locus YDL040C, strain nat1, hits give low values 0.999 | locus YDL074C, strain BRE1, hits give low values 0.981 | locus YDL101C, strain DUN1, hits give low values 1.02 | locus YDL185W, strain tfp1, hits give low values 0.998 | locus YDL192W, strain arf1, hits give low values 1 | locus YDR001C, strain nth1, hits give low values 0.976 | locus YDR069C, strain doa4, hits give low values 0.989 | locus YDR101C, strain arx1, hits give low values 0.997 | locus YDR137W, strain rgp1, hits give low values 0.974 | locus YDR159W, strain sac3, hits give low values 0.973 | locus YDR162C, strain NBP2, hits give low values 1 | locus YDR195W, strain ref2 0.94 | locus YDR297W, strain sur2, hits give low values 0.988 | locus YDR318W, strain mcm21, hits give low values 1.01 | locus YDR334W, strain swr1, hits give low values 0.983 | locus YDR335W, strain msn5, hits give low values 0.98 | locus YDR388W, hits give low values 1.01 | locus YDR392W, strain spt3, hits give low values 0.997 | locus YDR502C, strain sam2, hits give low values 1.03 | locus YEL003W, strain gim4, hits give low values 0.991 | locus YEL037C, strain rad23, hits give low values 0.988 | locus YEL061C, strain CIN8 (second series), hits give low values 0.994 | locus YER015W, strain faa2, hits give low values 0.994 | locus YER016W, strain bim1, hits give low values 0.991 | locus YER110C, hits give low values 1.02 | locus YER111C, strain swi4, hits give low values 1 | locus YER155C, strain BEM2 (second series), hits give low values 0.992 | locus YER155C, strain BEM2, hits give low values 1.01 | locus YER167W, strain BCK2, hits give low values 0.997 | locus YFR010W, strain ubp6, hits give low values 0.981 | locus YGL078C, strain dbp3, hits give low values 1.03 | locus YGL086W, strain mad1, hits give low values 1.01 | locus YGL167C, strain pmr1, hits give low values 0.997 | locus YGL173C, strain kem1, hits give low values 0.99 | locus YGL227W, strain vid30, hits give low values 0.993 | locus YGL240W, strain doc1, hits give low values 1.01 | locus YGL248W, strain PDE1, hits give low values 1 | locus YGL253W, strain hxk2, hits give low values 0.988 | locus YGR078C, strain PAC10, hits give low values 1.02 | locus YGR135W, strain pre9, hits give low values 1.06 | locus YGR252W, strain gcn5, hits give low values 0.994 | locus YHR013C, strain ard1, hits give low values 0.998 | locus YHR027C, strain rpn1, hits give low values 0.994 | locus YHR030C, strain SLT2, hits give low values 0.969 | locus YHR079C, strain IRE1 (second series), hits give low values 1.02 | locus YHR079C, strain IRE1, hits give low values 0.966 | locus YHR094C, strain hxt1, hits give low values 1.02 | locus YHR129C, strain ARP1, hits give low values 1.01 | locus YHR142W, strain chs7, hits give low values 1.01 | locus YHR200W, strain rpn10, hits give low values 1.02 | locus YIL066C, strain RNR3, hits give low values 0.998 | locus YIL073C, strain SPO22, hits give low values 1.32 | locus YIL125W, strain kgd1, hits give low values 1.01 | locus YIR030C, strain dcg1, hits give low values 1.01 | locus YJL092W, strain hpr5, hits give low values 0.994 | locus YJL095W, strain BCK1 (second series), hits give low values 0.996 | locus YJL095W, strain BCK1, hits give low values 1.04 and 0.973 | locus YJL115W, strain asf1, hits give low values 0.973 | locus YJL129C, strain trk1, hits give low values 0.991 | locus YJL134W, strain LCB3, hits give low values 1 | locus YJL154C, strain vps35, hits give low values 0.986 | locus YJL164C, strain tpk1, hits give low values 0.994 | locus YJL166W, strain qcr8, hits give low values 0.993 | locus YJL168C, strain set2, hits give low values 1.01 | locus YJL187C, strain SWE1 (second series), hits give low values 1.02 | locus YJL187C, strain SWE1, hits give low values 0.988 | locus YJR043C, strain POL32, hits give low values 0.958 | locus YJR066W, strain TOR1, hits give low values 0.915
